Assay results reported in PubChem BioAssay AID489008 (National Center for Advancing Translational Sciences (NCATS), 2010).
Inconclusive results are not listed. Active and inactive are the calls of the source. Calls come from the whole dose curve; as a rule, active = well fitted inhibition curve with a large enough effect; inconclusive = small, poorly fitted or top-dose-only effect; inactive = flat fitted curve, though single readings scatter.

Molecular target: Ferritin light chain (Equus caballus) (UniProt P02791)
Experiment: Confirmation Assay for Identification of Novel General Anesthetics; note: nearly all actives have a fitted effect of over 40% in size
Conditions: apoferritin 1-aminoanthracene fluorescence displacement
Description: Anesthetic development has remained a largely empirical process. There are growing concerns about the cognitive effects of known general anesthetics and acceleration of the onset of neurodegenerative disease. The compounds' toxicity and multiple specific binding targets in the mammalian brain [4] has made them less attractive as drug leads. In this assay, a GABAergic mimetic model system, apoferritin and a profluorescent 1-aminoanthracene ligand (1-AMA), was used to construct a competitive binding assay for identification of novel general anesthetics. The assay was validated for 1-AMA using other known anesthetics, such as isoflurane (CID:3763) and propofol (CID: 4943), [6]. This particular BioAssay is a confirmation of followup compounds from primary screen AID:485281.
[1] S.L. Bianchi, T. Tran, C. Liu, S. Lin, Y. Li, J.M. Keller, R.G. Eckenhoff, and M.F. Eckenhoff, Brain and behavior changes in 12-month-old Tg2576 and nontransgenic mice exposed to anesthetics. Neurobiol Aging 29 (2008) 1002-10.
[2] Z. Xie, Y. Dong, U. Maeda, R.D. Moir, W. Xia, D.J. Culley, G. Crosby, and R.E. Tanzi, The inhalation anesthetic isoflurane induces a vicious cycle of apoptosis and amyloid beta-protein accumulation. J Neurosci 27 (2007) 1247-54.
[3] P. Honegger, and J.M. Matthieu, Selective toxicity of the general anesthetic propofol for GABAergic neurons in rat brain cell cultures. J Neurosci Res 45 (1996) 631-6.
[4] M.F. Eckenhoff, K. Chan, and R.G. Eckenhoff, Multiple specific binding targets for inhaled anesthetics in the mammalian brain. J Pharmacol Exp Ther 300 (2002) 172-9.
[5] C.A. Butts, J. Xi, G. Brannigan, A.A. Saad, S.P. Venkatachalan, R.A. Pearce, M.L. Klein, R.G. Eckenhoff, and I.J. Dmochowski, Identification of a fluorescent general anesthetic, 1-aminoanthracene. Proc Natl Acad Sci U S A 106 (2009) 6501-6.
[6] W.A. Lea, J. Xi, A. Jadhav, L. Lu, C.P. Austin, A. Simeonov, and R.G. Eckenhoff, A high-throughput approach for identification of novel general anesthetics. PLoS One 4 (2009) e7150.
Source: NIH Chemical Genomics Center [NCGC]
Assay Submitter: Roderic Eckenhoff, University of Pennsylvania
Screening Center PI: Christopher P. Austin, NIH
Probe Development: NIH Chemical Genomics Center [NCGC]
Three uL of reagents (free 1-AMA (50% saturated solution of 1-aminoanthracene
in PBS) in columns 3, 4 as negative control and 1-AMA/apoferritin mixture (10 uM horse-spleen apoferritin in 50% saturated 1-aminoanthracene in PBS) in columns 1, 2, 5-48) was dispensed into 1536-well Greiner black assay plates. Compounds (23 nL) were transferred via Kalypsys pintool equipped with 1,536-pin array (10 nL slotted pins, V&P Scientific, San Diego, CA). Titration of the positive control, propofol, were delivered via pin transfer from separate control plates to the 2nd column of each assay plate. The starting concentration of the control, dissolved in DMSO, was at 160 mM, followed by two-fold dilution points in duplicate, for a total of 16 concentrations. The plates were incubated for 10 min at room temperature, and then read on an EnVision HTS multilabel reader (Perkin-Elmer, Waltham, MA) (end point read, 3 min/plate) using Fura2 BFP excitation filter (380 nm, bandwidth 10 nm) and fluorescein emission filter (535 nm, bandwidth 25 nm) set. A LANCE/DELFIA dichroic mirror with a cutoff wavelength at 400 nm was used to maximize signal accuracy and strength. Vehicle-only plates, with DMSO being pin-transferred to the entire column 5-48 compound area, were inserted uniformly at the beginning and the end of each library in order to monitor for and record any shifts in the background. Activity was computed as the normalized fluorescence response relative to free 1-AMA and 1-AMA/apoferritin complex values. Concentration-effect relationships were derived by using curve fitting algorithms developed in-house (http://ncgc.nih.gov/pub/openhts/). […]
Potency is the fitted concentration of half-maximal effect.

Sequence of Ferritin light chain (Equus caballus) (P02791 2-175 limits assumed): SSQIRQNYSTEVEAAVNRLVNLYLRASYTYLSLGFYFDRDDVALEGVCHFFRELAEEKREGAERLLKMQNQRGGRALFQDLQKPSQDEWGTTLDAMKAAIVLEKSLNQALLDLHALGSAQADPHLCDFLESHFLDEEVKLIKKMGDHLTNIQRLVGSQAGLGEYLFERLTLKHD

Potency, active:
O=C(Nc1cccc(Cl)c1)OCc1cncs1 15.8 µM
Cc1cccc(NC(=O)N2CCCCCC2)c1 11.2 µM
O=[N+]([O-])c1ccc(CNc2cccc(Cl)c2)s1 15.8 µM
Cc1cc(OCC(=O)N(C)C2CCCCC2)cc(C)c1Cl 35.5 µM
CCCCOC(=O)Nc1ccc(C)c(Cl)c1 17.8 µM
Oc1ccc(C(=S)N2CCCCC2)cc1Cl 17.8 µM
O=C(Cn1nc(-c2ccc(Cl)cc2)ccc1=O)NCC1CCCO1 (stereo not given) 14.1 µM
Cc1ccccc1NCc1ccccc1O 15.8 µM
CNc1nc(C23CC4CC(CC(C4)C2)C3)cs1 15.8 µM
Oc1ccc(C2C[C@H]3CC[C@@H]2C3)cc1O (stereo not given in full) 7.08 µM
Cc1cc(C)n2nc(CC(=O)NC3CCCC(C)C3C)nc2n1 (stereo not given) 15.8 µM
CC(=O)c1cccc(NC(=O)CN2C(=O)NC3(CCCCCCC3)C2=O)c1 14.1 µM
COC(=O)c1ccc(/C=N/OCC(=O)NC2CCCCCCC2)cc1 7.94 µM
COc1ccccc1C1SCCN1S(C)(=O)=O (stereo not given) 20 µM
CC(NC(=O)c1ccc(Br)o1)C1CC2CCC1C2 (stereo not given) 8.91 µM
CC1(C)CC(=O)N(Cc2ccccc2)C(=O)C1 8.91 µM
COc1ccc(Cc2nnc(NC(=O)c3ccccc3F)s2)cc1 25.1 µM
CC(NC(=O)COC(=O)Cc1ccsc1)C1CC2CCC1C2 (stereo not given) 31.6 µM
N/C(=N\OC(=O)Cc1ccc(-c2ccccc2)cc1)c1ccncc1 31.6 µM
CCNc1nc(C23CC4CC(CC(C4)C2)C3)cs1 7.94 µM
CC(C)(Nc1ccccc1)C(=O)c1ccccc1 12.6 µM
CCCNC(=O)c1csc2c1CCCCC2 28.2 µM
COc1ccc(CNc2ccc(C)c(C)c2)cc1 15.8 µM
NC(=O)COC(=O)CC12CC3CC(CC(Br)(C3)C1)C2 17.8 µM
Cc1ccccc1Cn1c(C)cc(C)c(C#N)c1=O 15.8 µM
Cc1cc(C)c(C)c(OCC(=O)N2CCCCCC2)c1 17.8 µM
CC1(C)CC(=O)c2c(noc2-c2ccccc2)C1 17.8 µM
Cc1cc(C)cc(C(=O)N2CCCCCC2)c1 20 µM
Nc1nc(-c2ccc3c(c2)CCCC3)cs1 28.2 µM
Cc1nnc(SCc2ccc(F)cc2Cl)s1 22.4 µM
Cc1cc(C)n(Cc2ccccc2Cl)n1 12.6 µM
Nc1cc(C(F)(F)F)ccc1Nc1ccccc1 25.1 µM
O=C1c2ccsc2SCCN1Cc1cccc(Cl)c1 15.8 µM
O=C(Cc1ccccc1)N1CCc2ccccc21 14.1 µM
O=C(CCNc1cccc(Cl)c1)c1ccco1 31.6 µM
O=C1CC(c2ccc(O)cc2)Oc2ccccc21 (stereo not given) 15.8 µM
Nc1nc(C23CC4CC(CC(C4)C2)C3)cs1 7.94 µM
COCCCNC(=O)Cn1nc(-c2ccc(C)cc2)ccc1=O 14.1 µM
Cc1ccc(NC(=O)N2CCCCCC2)cc1 12.6 µM
N#Cc1ccccc1NCc1ccccc1 11.2 µM
